Where “and” joins values, the source holds several entries; their conditions need not be identical. Equal values may be shown once. Records with an inconclusive call do not appear. Some structures have more than one record in an assay (separate samples or runs), and their calls can disagree. Calls of active or inactive are those of the source. Unless noted, the call rests on the fitted dose curve; in most records, active means well fitted curve in the direction sought with a large enough effect; inconclusive means small, poorly fitted or top-dose-only effect, or another doubt; inactive means no such curve, though single readings can be large; an effect the other way counts as inactive or inconclusive.

The nature of assay [1]: NCATS anti-infectives library activity on HEK293 viability as a counter-qHTS vs the C. elegans viability qHTS (AID 1745854). Further: on the % scale 0 is the no-effect control and ±100 the full control effect. The following applies: HEK293 viability counter-screen; series mostly up to 41.8 µM. The gist of the method: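 Cytotoxicity counter-screen to a worm viability qHTS: CellTiter-Glo luminescence read 10 min after reagent addition. Compounds (final up to 41.7 uM, a 1:5 dilution series) incubated 24 hr at 37C with 1,500 HEK293 cells per well; digitonin control.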
For orientation: In qHTS, concentration-response curves come from the screen itself.

Assay [2] addresses Catechol O-methyltransferase (Homo sapiens) (UniProt P21964). The assay can be described thus: Confirmatory Screen for Target Class Profiling of Small Molecule Inhibitors of Methyltransferases (AID 1745852; calls by dose curve; further: potency means the concentration at half of the fitted maximal effect; on activity change, negative = inhibition: on the % scale 0 is the no-effect control and ±100 the full control effect). The conditions noted are these: MTase-Glo luminescence, SAH detection, recombinant enzyme; measured here: COMT max response; stronger effect = lower value.
In assay [3] the target is Guanidinoacetate N-methyltransferase (Homo sapiens) (UniProt Q14353). The description is as above. The conditions noted are these: MTase-Glo luminescence, SAH detection, recombinant enzyme; activity change, negative = inhibition: at 57.3 µM (top of the series) unless noted.
Assay [4] addresses Nicotinamide N-methyltransferase (Homo sapiens) (UniProt P40261). Described as above. The following applies: MTase-Glo luminescence, SAH detection, recombinant enzyme; measured here: NNMT max response; stronger effect = lower value.
The target in assay [5] is Phenylethanolamine N-methyltransferase (Homo sapiens) (UniProt P11086). Described as above. The conditions noted are these: MTase-Glo luminescence, SAH detection, recombinant enzyme; measured here: PNMT max response; stronger effect = lower value.
Phenylethanolamine N-methyltransferase (Homo sapiens), sequence (P11086 whole entry, looked up): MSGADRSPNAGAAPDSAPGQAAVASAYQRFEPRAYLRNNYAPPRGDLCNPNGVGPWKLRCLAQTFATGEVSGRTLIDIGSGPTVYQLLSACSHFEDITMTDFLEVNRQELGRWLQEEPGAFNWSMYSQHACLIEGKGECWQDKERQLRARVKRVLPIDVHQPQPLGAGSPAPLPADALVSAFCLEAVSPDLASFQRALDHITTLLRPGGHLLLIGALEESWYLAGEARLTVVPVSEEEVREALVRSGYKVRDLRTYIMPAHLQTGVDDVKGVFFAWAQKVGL
The nature of assay [6]: Viability counterscreen for antagonist of constitutive androstane receptor (CAR) against the NCATS DSHEA and TCM libraries (AID 1794837).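 Further: compound exposure lasted 24 h before viability reading; 0% is about no effect.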 The following applies: CAR reporter cell line viability counterscreen, qHTS; series mostly up to 40 µM. The gist of the method: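 HepG2-CYP2B6-hCAR cells, 2,500/well, were exposed 24 hr at 37C to substances together with 48 uM CITCO (final). Viability was read as CellTiter-Fluor fluorescence (Ex/Em 405/540 nm) after 1 hr.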
Background: Counterscreens check selectivity or assay interference.

The nature of assay [7]: Viability counterscreen for agonist of constitutive androstane receptor (CAR) against the NCATS DSHEA and TCM libraries (AID 1794838). Further: 0% is about no effect. The conditions noted are these: HepG2 cell viability counterscreen, CAR agonist assay, co-treated with 0.75 µM CAR antagonist; series mostly up to 40 µM. The method in brief:
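HepG2-CYP2B6-hCAR cells (2,500/well) treated 24 h at 37C with compounds plus 0.75 uM PK11195; viability read by CellTiter-Fluor fluorescence, Ex/Em 405/540 nm.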

For assay [8], the target named is Nuclear receptor subfamily 1 group I member 3 (Homo sapiens) (UniProt Q14994). Kind of assay: Primary qHTS for agonist of constitutive androstane receptor (CAR) against the NCATS DSHEA and TCM libraries (AID 1794839).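 Further: HepG2 cells expressing human CAR with a CYP2B6 reporter plus PK11195 antagonist; 0% is about no effect.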 The conditions noted are these: CAR agonist reporter cells, qHTS luminescence, CAR antagonist co-added at 0.75 µM; series mostly up to 40 µM. The gist of the method: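 HepG2-CYP2B6-hCAR cells, 2,500/well, attached 5 h, then dosed with 0.75 µM PK11195 (final) for 24 h at 37 °C. Luciferase luminescence read (ONE-Glo); CellTiter-Fluor viability (Ex/Em 405/540 nm) in same wells; CITCO positive control.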
Nuclear receptor subfamily 1 group I member 3 (Homo sapiens), sequence (Q14994 whole entry, looked up): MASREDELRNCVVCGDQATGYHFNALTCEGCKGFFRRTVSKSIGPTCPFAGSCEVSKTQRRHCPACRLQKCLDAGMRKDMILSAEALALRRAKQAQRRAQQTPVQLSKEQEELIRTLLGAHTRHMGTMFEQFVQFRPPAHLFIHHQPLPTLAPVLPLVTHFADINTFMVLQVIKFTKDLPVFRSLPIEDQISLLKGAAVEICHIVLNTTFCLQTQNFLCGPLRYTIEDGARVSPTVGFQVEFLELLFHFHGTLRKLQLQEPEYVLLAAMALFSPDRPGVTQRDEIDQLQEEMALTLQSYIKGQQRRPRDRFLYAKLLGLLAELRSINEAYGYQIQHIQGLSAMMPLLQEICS

Assay [9] is described as follows: NCATS anti-infectives library activity on the primary C. elegans qHTS viability assay (AID 1745855; calls by dose curve; further: potency means the concentration at half of the fitted maximal effect). The conditions noted are these: C. elegans worm area imaging, day 7; series mostly up to 41.8 µM. The method in brief:
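GFP read-out by 488 nm laser cytometry at day 0, 3 and 7, gated on object perimeter, area and peak intensity, scored viability of PE254-GFP-FLuc worms exposed to compound in S medium with bacterial capsules at 21 °C.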

For assay [10], the target named is Rap guanine nucleotide exchange factor 4 (Homo sapiens) (UniProt Q8WZA2). The assay can be described thus: Confirmatory qHTS for antagonist of cAMP-regulated guanine nucleotide exchange factor 4 (EPAC2) (AID 1645885). Further: nearly all actives have a fitted effect of over 25% in size. Further: potency means the concentration at half of the fitted maximal effect. On activity change, negative = inhibition: on the % scale 0 is the no-effect control and ±100 the full control effect. The following applies: EPAC2 Rap1B-BODIPY-GDP exchange fluorescence, biochemical; series mostly up to 114 µM.
Rap guanine nucleotide exchange factor 4 (Homo sapiens), sequence (Q8WZA2 whole entry, looked up): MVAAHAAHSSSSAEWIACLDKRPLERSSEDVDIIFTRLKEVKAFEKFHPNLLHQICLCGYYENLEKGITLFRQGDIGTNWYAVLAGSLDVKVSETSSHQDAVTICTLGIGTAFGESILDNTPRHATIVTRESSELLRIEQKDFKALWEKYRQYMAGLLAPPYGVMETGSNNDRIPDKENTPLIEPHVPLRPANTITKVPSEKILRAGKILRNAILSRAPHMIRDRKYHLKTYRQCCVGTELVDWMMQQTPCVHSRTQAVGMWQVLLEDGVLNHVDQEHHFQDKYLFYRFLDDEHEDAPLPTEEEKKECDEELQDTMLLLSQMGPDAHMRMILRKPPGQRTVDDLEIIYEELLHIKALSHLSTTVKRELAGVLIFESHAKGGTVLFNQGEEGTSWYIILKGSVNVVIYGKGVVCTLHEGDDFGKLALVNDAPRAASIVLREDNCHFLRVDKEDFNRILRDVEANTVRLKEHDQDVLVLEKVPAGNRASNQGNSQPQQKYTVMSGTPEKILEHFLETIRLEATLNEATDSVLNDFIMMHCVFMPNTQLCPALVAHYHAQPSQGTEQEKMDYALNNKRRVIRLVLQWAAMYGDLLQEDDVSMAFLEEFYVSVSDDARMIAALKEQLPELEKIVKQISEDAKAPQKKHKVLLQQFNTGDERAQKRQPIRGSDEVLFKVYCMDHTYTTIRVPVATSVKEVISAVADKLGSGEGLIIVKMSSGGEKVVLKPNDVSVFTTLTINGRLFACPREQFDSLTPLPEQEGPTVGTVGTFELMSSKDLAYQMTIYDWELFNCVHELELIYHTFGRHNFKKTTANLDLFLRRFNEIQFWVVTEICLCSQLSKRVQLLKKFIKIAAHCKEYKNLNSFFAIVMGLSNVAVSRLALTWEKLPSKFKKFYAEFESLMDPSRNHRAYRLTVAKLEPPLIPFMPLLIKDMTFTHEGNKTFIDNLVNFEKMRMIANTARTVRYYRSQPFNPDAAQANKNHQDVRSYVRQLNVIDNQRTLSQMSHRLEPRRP

Catechol O-methyltransferase (Homo sapiens), sequence (P21964 whole entry, looked up): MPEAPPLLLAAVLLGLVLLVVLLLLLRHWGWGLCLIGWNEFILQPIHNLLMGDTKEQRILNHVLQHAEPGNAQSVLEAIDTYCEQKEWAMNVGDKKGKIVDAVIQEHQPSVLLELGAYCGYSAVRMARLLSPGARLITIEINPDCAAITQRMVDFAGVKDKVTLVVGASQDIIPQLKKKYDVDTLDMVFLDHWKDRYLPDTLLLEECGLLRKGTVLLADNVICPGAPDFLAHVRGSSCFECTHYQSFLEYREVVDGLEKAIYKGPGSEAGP
Nicotinamide N-methyltransferase (Homo sapiens), sequence (P40261 whole entry, looked up): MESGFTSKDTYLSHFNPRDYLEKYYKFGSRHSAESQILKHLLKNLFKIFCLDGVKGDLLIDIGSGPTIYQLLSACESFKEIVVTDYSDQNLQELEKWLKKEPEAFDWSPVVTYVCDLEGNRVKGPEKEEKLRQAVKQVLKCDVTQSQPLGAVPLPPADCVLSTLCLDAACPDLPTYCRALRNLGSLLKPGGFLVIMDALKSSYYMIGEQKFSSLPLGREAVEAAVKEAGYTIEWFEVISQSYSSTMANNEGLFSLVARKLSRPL

As to `CCCC(CCC)C(=O)O`, the outcome in assay [1] is “inactive”.

For the compound `OC[C@H](Cc1ccccc1)Nc1nc(Oc2ccc3c(c2)CCC3)nc2c1ncn2Cc1ccc(-c2ccccc2)cc1`, the figures for the activity in assay [2], in assay [4] and in [5] were -10.9%, -17.3% and -16%, respectively. In addition, the activity change, negative = inhibition in assay [3] is -8.58%.

With `NC(=O)c1cnccn1`, the outcome in [6], in assay [7] and in assay [8] was “inactive” in each case.

As for `O=C1CCC(N2C(=O)c3ccccc3C2=O)C(=O)N1` (centres undefined), in [1], the outcome was “inactive”.

With `c1ccc([C@H]2CN3CCSC3=N2)cc1`, the outcome in assay [1] is “inactive”. For the same compound, the Potency in assay [9] was 5.15 µM (active).

For the compound `O=C(c1cc(Cc2n[nH]c(=O)c3ccccc23)ccc1F)N1CCN(C(=O)C2CC2)CC1`, the outcome in assay [1] was “inactive”.

For the compound `CN1CCN(CCCN2c3ccccc3Sc3ccc(C(F)(F)F)cc32)CC1`, the Potency in assay [10] was 24.8 µM (active) and 44.1 µM (active). Further, the outcome in [1] is “inactive”.

Take `Cc1[nH]c(=O)c(C#N)cc1-c1ccc2nccn2c1`: the activity in assay [2] was 4.51%; in [4] it was -3.4%; in assay [5] it was 4.35%. Moreover, the activity change, negative = inhibition in assay [3] was 5.86%.

Regarding `C#Cc1cccc(Nc2ncnc3cc(OCCOC)c(OCCOC)cc23)c1`, the Potency result in assay [9] was “inactive”.

`CCc1cncnc1N1CCN(Cc2nc3ccc(C(F)(F)F)cc3[nH]2)CC1`: the activity is 1.23% in assay [2], -37.3% in [4] and -14.9% in assay [5]. Moreover, the activity change, negative = inhibition in assay [3] came out at 5.86%.

`CO[C@@H]1[C@H](N(C)C(=O)c2ccccc2)C[C@H]2O[C@]1(C)n1c3ccccc3c3c4c(c5c6ccccc6n2c5c31)C(=O)NC4`: the Potency result in assay [9] is “inactive”.

As for `CC(C)(Sc1ccc(CCN(CCCCC2CCCCC2)C(=O)NC2CCCCC2)cc1)C(=O)O`, in assay [10], the Potency is 44.1 µM (active) and inactive and 39.3 µM (active). Moreover, the values for the activity in assay [2], in assay [4] and in [5] were -3.21%, -46.1% and -8.68%, respectively. Further, the activity change, negative = inhibition in [3] came out at 2.53%.

As to `CS(=O)(=O)c1cccc(CNc2nc(Nc3ccc4c(c3)CCC(=O)N4)ncc2C(F)(F)F)c1`, the activity in [2] is -9.69% and -3.27%; in assay [4], -47.6% and -27.3%; in assay [5], -7.63% and -9.92%. In addition, the activity change, negative = inhibition in assay [3] is -3.15% and 1.66%.

Turning to `CCCc1nc2c(C)cc(-c3nc4ccccc4n3C)cc2n1Cc1ccc(-c2ccccc2C(=O)O)cc1`, the outcome in assay [1] was “inactive”.

In the case of `Oc1ccc(C2CNCCc3c2cc(O)c(O)c3Cl)cc1` (centres undefined), the activity in assay [2] is -77.1%; in assay [4] it was -15.5%; in assay [5], -4.58%. In addition, the Potency in assay [3] is 27.3 µM (active).

As to `CCCCCCCc1ccc(CCc2cccc(O)c2C(=O)O)cc1`, the activity in [2] was -2.12%; in assay [4], -13.2%; in assay [5], 1.23%. For the same compound, the activity change, negative = inhibition in assay [3] is -1.62%.

For `NC(=O)c1ccc(I)c([N+](=O)[O-])c1`, the outcome in [1] is “inactive”.

For the compound `Cc1cnc(Nc2ccc(OCCN3CCCC3)cc2)nc1Nc1cccc(S(=O)(=O)NC(C)(C)C)c1`, the activity in assay [2] was -12.3%; in assay [4] it was -31.4%; in assay [5], -8.53%. In [3], the activity change, negative = inhibition was -4.99%.

Turning to `Cn1cnc2c(F)c(Nc3ccc(Br)cc3Cl)c(C(=O)NOCCO)cc21`, the outcome in [1] was “inactive”.

As for `Nc1nccc(-c2ccc3noc(-c4ccc(Cl)cc4)c3c2)n1`, the activity in assay [2] was -4.29%; in assay [4] it was -9.7%; in [5] it was -0.0134%. Also, the activity change, negative = inhibition in assay [3] worked out at 4.33%.

`COc1cc2c(cc1OC)CN(CCc1ccc(NC(=O)c3cccc4c(=O)c5cccc(OC)c5[nH]c34)cc1)CC2`: the activity in assay [2] was -13%; in [4], -75.2%; in assay [5], -10.7%. In assay [3], the activity change, negative = inhibition was -0.294%. In addition, in assay [1], the outcome is “inactive”.

Turning to `Cc1ccccc1C(OCCN(C)C)c1ccccc1` (centres undefined), the results for the activity in assay [2], in assay [4] and in assay [5] were -2.48%, -5.32% and -1.88%, respectively. Moreover, the activity change, negative = inhibition in assay [3] was determined as 6.46%.

As for `CNC(=O)c1ccc(N2C(=S)N(c3ccc(C#N)c(C(F)(F)F)c3)C(=O)C2(C)C)cc1F`, the outcome in [1] is “inactive”.

Take `Nc1nc2[nH]cc(CCc3ccc(C(=O)N[C@@H](CCC(=O)O)C(=O)O)cc3)c2c(=O)[nH]1`: in [1], the outcome was “inactive”.

`CCCS(=O)(=O)Nc1ccc(F)c(C(=O)c2c[nH]c3ncc(-c4ccc(Cl)cc4)cc23)c1F`: the activity is -8.94% in [2], -26% in assay [4] and -12.4% in assay [5]. For the same compound, the activity change, negative = inhibition in assay [3] was -0.0685%.

In the case of `C[C@]1(c2nc3c(C(N)=O)cccc3[nH]2)CCCN1`, the outcome in assay [1] is “inactive”.

With `COc1cc(Nc2ncc3c(n2)-c2ccc(Cl)cc2C(c2c(F)cccc2OC)=NC3)ccc1C(=O)O`, the activity is 0.763% in assay [2], -15.5% in assay [4] and 2.42% in [5]. Besides, in [3], the activity change, negative = inhibition stood at 2.21%.

Regarding `NC[C@H](O)c1ccc(O)c(O)c1`, the activity turned out to be 45.4% in assay [2], 2.1% in assay [4] and 21.8% in assay [5]. Besides, the activity change, negative = inhibition in [3] is -4.17%.

On to `CCN(CC)CCCC(C)Nc1ccnc2cc(Cl)ccc12` (centres undefined), for which the activity in [2] was -0.478%; in [4], 3.54%; in assay [5] it was 0.752%. Also, in assay [3], the activity change, negative = inhibition was 2.04% [at 9.47 µM].

Consider `Nc1nc2c(ncn2COCCO)c(=O)[nH]1`, for which, in assay [1], the outcome was “inactive”.

On to `Cc1cnc(NC(=O)C2=C(O)c3ccccc3S(=O)(=O)N2C)s1`, for which the outcome in assay [1] is “inactive”.

With `COc1ccc2nc(S(=O)Cc3ncc(C)c(OC)c3C)[nH]c2c1` (centres undefined), the outcome in assay [1] was “inactive”.

Consider `CC(=O)Oc1ccccc1C(=O)O`, for which the outcome in assay [1] was “inactive”.

For the compound `CNCc1ccc(-c2[nH]c3cc(F)cc4c3c2CCNC4=O)cc1`, the activity in assay [2] is -6.4%; in assay [4] it was -24.3%; in assay [5], -15.2%. Also, the activity change, negative = inhibition in [3] is -1.39%. Besides, in assay [1], the outcome is “inactive”.

For the origin of these results see PubChem BioAssay (NCATS).
